This is part of a sample that, as a whole, favours compounds with a hit. Of some 83,000 tested, about 20% had one in any assay.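 Results are percent growth after 48 hours of single-concentration exposure. 100 means growth as in untreated cells, lower positive values show inhibition; negative values down to -100 show cell death.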 Calls of active or inactive are those of the source.
These compounds were tested on KM12 colon (assay: NCI-60 one-dose screen, 48 h (100 = growth as untreated, 0 = no growth, -100 = all killed)). Settings: 10 µM unless noted.
Procedure: Growth inhibition of the KM12 human tumor cell line is measured as a screen for anti-cancer activity. Cells are grown in 96 well plates and exposed to the test compound for 48 hours. Compounds are tested at a single concentration, which is 10^-5 M for most compounds. The reported endpoint is percent growth (GI% or GIPRCNT), where numbers from 0 - 100% represent growth inhibition, and numbers from -100% - 0 represent cell death. For example, a value of 40 represents 60% growth inhibition. A value of 0 means no net growth occurred over the course of the experiment. A value of -40 indicates 40% of cells at the beginning of the experiment died by the end of the experiment. A value of -100 means all cells are dead at the end of the experiment.
NCI-60 Human Tumor Cell Lines Screen was performed using the standard one-dose NCI protocol, which is described in more detail at https://dtp.cancer.gov/discovery_development/nci-60/default.htm.
Compounds with GIPRCNT values below 10 were considered active. Activity score was based on GIPRCNT using the following formula: […]
Score is 0 for GIPRCNT values of 100 or above, 50 for GIPRCNT values of 0, and 100 for GIPRCNT values of -100.

Row | Structure (SMILES) | growth
1 | O=C(O)c1cc2c(s1)C(=O)c1sccc1C2=O | 79.9% (inactive)
2 | CSc1nc(C)c(C(=O)CCN2CCN(c3ccccn3)CC2)s1 | 106% (inactive)
3 | Cc1ccccc1N=C(N)Nc1ccccc1C (tested in a mixture with another compound) | 64.6% (inactive)
4 | CCCCCCCCCCCC[n+]1ccc(CCCCCCCCC)cc1 | -74.4% (active)
5 | NC(=S)N/N=C\c1nccc2c(C(F)(F)F)cccc12 | 16% (inactive)
6 | O=C(Nc1ccc(Cl)c(Cl)c1)Nc1ccccc1O | 96.5% (inactive)
7 | O=C(CCl)N(c1ccccc1)c1ccccc1 | 106% (inactive)
8 | O=C(CBr)c1ccc(OC(=O)c2ccccc2)cc1 | 106% (inactive)
9 | CN(C)c1ccc(/C=C/c2sc3ccc4ccccc4c3[n+]2C)cc1 | -63% (active)
10 | Oc1ccc(Br)cc1Sc1cc(Br)ccc1O | 92.9% (inactive)
11 | CCN1CCCC(Nc2cc(C)nc(/N=C(/N)Nc3ccc(Cl)c(Cl)c3)n2)C1 (stereo not given) | -14.8% (active)
12 | CC1CC(C)(C)OB(OC(C)CC(C)(C)OB2OC(C)CC(C)(C)O2)O1 (stereo not given) | 101% (inactive)
13 | CC(C)(C)CC(C)(C)c1ccc(OCCOCCSC(=N)N)cc1 | 36.9% (inactive)
14 | CCC(=O)c1cc([N+](=O)[O-])c(Br)s1 | 93.8% (inactive)
15 | Oc1c(C(Nc2ccccc2)c2ccccc2)ccc2cccnc12 (stereo not given) | 32.5% (inactive)
16 | COc1cc([C@@H]2c3cc4c(cc3[C@H](OC3OC5COC(c6ccccc6)OC5C(O)C3O)[C@H]3COC(=O)[C@H]23)OCO4)cc(OC)c1OC (stereo not given in full) | 42.9% (inactive)
17 | Nc1nc2ncc(CNc3ccc(C(=O)NC(CCC(=O)NC(CCC(=O)NC(CCC(=O)NC(CCC(=O)NC(CCC(=O)O)C(=O)O)C(=O)O)C(=O)O)C(=O)O)C(=O)O)cc3)nc2c(=O)[nH]1 (stereo not given) | 101% (inactive)
18 | Cc1cc2nc(CC(=O)c3ccncc3)c(=O)[nH]c2cc1C | 103% (inactive)
19 | Cc1cc(C(=C2C=CC(=Nc3ccccc3)C=C2)c2ccc(Nc3ccccc3)cc2)ccc1N | -89.2% (active)
20 | CN=C(N)N/N=C(\C)c1ccc2c(c1)Cc1ccccc1-2 | -79% (active)

Row | Structure (SMILES) | growth
21 | Oc1ccc(Cl)cc1Cc1cc(Cl)ccc1O | 72.5% (inactive)
22 | CN(Cc1ccccc1)c1ccc(SC#N)cc1 | 40.4% (inactive)
23 | O=C(c1ccccc1)c1cc2ccccc2oc1=O | 92.3% (inactive)
24 | Nc1cccc2cccc([N+](=O)[O-])c12 | 113% (inactive)
25 | COc1ccc(C(OCC2OC(n3ccc(NC(=O)c4ccccc4)nc3=O)C(O)C2O)(c2ccccc2)c2ccccc2)cc1 (stereo not given) | 19.2% (inactive)
26 | Cc1cc(C)c(C#N)c(Sc2nc(C)c([N+](=O)[O-])c(C)c2C#N)n1 | 60.8% (inactive)
27 | CCOC(=O)NC(/C=C/c1ccccc1)NC(=O)OCC | 107% (inactive)
28 | CC12CCC(O)CC1=CCC1C2CCC2(C)C3=NN=CC3CC12 (stereo not given) | 94.3% (inactive)
29 | Clc1ccc(Cc2nc3ccccc3s2)cc1 | 93.2% (inactive)
30 | Cn1ccc(=Nc2ccc(NC(=O)c3ccc(N=c4ccn(C)c5ccc([N+](=O)[O-])cc45)cc3)cc2)cc1 | 57.8% (inactive)
31 | S=c1[nH]c2cc(Cl)ccc2s1 | 96.5% (inactive)
32 | O=S(=O)(O)c1cnccn1 | 98.9% (inactive)
33 | CC1(C)OC2C(COC(c3ccccc3)(c3ccccc3)c3ccccc3)OC(c3c[nH]c4c(N)ncnc34)C2O1 (stereo not given) | 50.3% (inactive)
34 | O=C(c1ccc(O)c(Br)c1)c1ccc(O)c(Br)c1 | 99.2% (inactive)
35 | CCCC[n+]1c(/C=C\c2c(OC)cc(OC)cc2OC)ccc2ccccc21 | -78.6% (active)
36 | O=C1C=CC(=O)N1c1ccccc1 | 103% (inactive)
37 | O=C(NOC(=O)c1ccccc1)c1ccccc1 | 101% (inactive)
38 | O=[N+]([O-])/C(=C/c1ccccc1)c1ccccc1 | 107% (inactive)
39 | O=C1C(=O)c2cccnc2-c2ncccc21 | -47.2% (active)
40 | CCCCCC[C@@H](O)C/C=C\CCCCCCCC(=O)OCCOC | 102% (inactive)
